# Data taken from PubChem BioAssay (EPA / NIEHS).
# Values joined by “and” are separate entries in the source; they are usually repeats but may differ in a detail not shown here. Identical values can stand only once. A structure can be active in one record and inactive in another. Active and inactive are the calls of the source. How the source made its calls: active means hit-call score of the fitted dose curve at least 0.9, where 1 is the maximum; inactive means score below 0.9.
# Test: CCTE_Shafer_MEA_acute_burst_percentage_std: CCTE's Neural Acute Assay for Standard Deviation of Burst Percentage, Shafer Lab (AID 2284018);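 further: fitted in the negative direction so actives lower burst percentage SD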
# Experimental: CCTE_Shafer_MEA_acute assay is conducted using Axion Biosystems 48 well microelectrode array (MEA) plates and Maestro recording system. Each well of the MEA plate contains a grid of 16 microelectrodes embedded in the culture surface. Electrically active cells, such as neurons, can be cultured over the electrodes, and electrical activity in these cells can be recorded extracellularly. The spontaneous firing of neurons is captured from each electrode on a microsecond timescale providing both temporally and spatially precise data. […] The CCTE_Shafer_MEA_acute assay uses primary cultures of rat cortical neurons. As these cultures mature over time, neural networks develop functional activity and form cohesive networks in which electrical activity can be highly coordinated. Baseline 40-minute recordings are made on days post-plating 13 or 15, followed by a secondary 40-minute recording after chemical exposure.CCTE_Shafer_MEA_acute_burst_percentage_std is a component of the CCTE_Shafer_MEA_acute assay. It measures the percentage of spikes (action potential firing) in a single-electrode burst (temporally-clustered groups of spikes) as the number of spikes in bursts divided by the total number of spikes during a recording in a microelectrode array (MEA) using Axion Biosystems Maestro 768 channel amplifier with the AxIS adaptive spike detector. The standard deviation of the burst percentages across electrodes is calculated to report a well-level value. The recordings before and after chemical treatment are used to calculate a percent change in the standard deviation of the burst percentage in each well.Data from the assay component CCTE_Shafer_MEA_acute_burst_percentage_std was analyzed into 1 assay endpoint. This assay endpoint, CCTE_Shafer_MEA_acute_burst_percentage_std, was analyzed in the negative analysis fitting direction relative to DMSO as the negative control and baseline of activity. Using a type of functional reporter, gain or loss-of-signal activity can be used to understand electrical activity.
# Spontaneous activity in the cortical cultures was recorded using an Axion Biosystems Maestro 768 channel amplifier and Axion Integrated Studios (AxIS) v1.8 (or later) software. The amplifier recorded from all channels simultaneously (gain = 1200 x; sampling rate = 12.5 kHz/channel): raw signals were filtered with a Butterworth band-pass filter (300-5000 Hz), which filters out slower local field potentials leaving only fast potentials, i.e., "spikes", arising from extracellular currents associated with action potentials (Pine 2006; Wheeler and Nam 2011). On-line spike detection of filtered signals was conducted with the AxIS adaptive spike detector, using a threshold of 8x the root mean squared (rms) noise on each channel. Any electrodes with rms noise levels greater than 5 uV were grounded (e.g., no data were recorded). Once grounded, an electrode was grounded for the duration of the experiment. All recordings were conducted at 37 C. Wells were deemed usable if on the day of the exposure >/= 10 electrodes were active (defined as >/= 5 spikes/min). On DIV 13 or 15, a minimum of three wells from one cortical culture preparation were treated with each compound (0.03-40 uM). Prior to recording baseline activity, each mwMEA plate was placed in the Maestro at 37 C and allowed to sit for 20 min while firing rates stabilized. Baseline activity (40 min) was recorded before the addition of each compound. An additional 40 min of spontaneous activity was recorded in the presence of each compound. Changes in network parameters relative to baseline were assessed following compound treatment.
Structure (SMILES),outcome,AC50
CNC(=O)ON=C(SC)C(=O)N(C)C,inactive,–
CC[C@H](C)[C@H]1O[C@]2(C=C[C@@H]1C)C[C@@H]1C[C@@H](C/C=C(\C)[C@@H](O[C@H]3C[C@H](OC)[C@@H](O[C@H]4C[C@H](OC)[C@@H](NC)[C@H](C)O4)[C@H](C)O3)[C@@H](C)/C=C/C=C3\CO[C@@H]4[C@H](O)C(C)=C[C@@H](C(=O)O1)[C@]34O)O2,–,48.5 nM (active) and 2.98 µM (active)
FC(F)C(F)(F)OCC(Cn1cncn1)c1ccc(Cl)cc1Cl (stereo not given),inactive,–
COP(=O)(NC(C)=O)SC (stereo not given),inactive,4.26 µM (active)
CCOC(=O)CC(SP(=O)(OC)OC)C(=O)OCC (stereo not given),inactive,–
CCCOCC(=Nc1ccc(Cl)cc1C(F)(F)F)n1ccnc1,inactive,–
N#CSCSC#N,inactive,–
O=[N+]([O-])c1cc(C(F)(F)F)c(Cl)c([N+](=O)[O-])c1Nc1ncc(C(F)(F)F)cc1Cl,inactive,–
CN(C)[C@@H]1C(=O)C(C(N)=O)=C(O)[C@@]2(O)C(=O)C3=C(O)c4c(O)cccc4[C@@](C)(O)[C@H]3[C@H](O)[C@@H]12,inactive,–
COP(=O)(OC)C(O)C(Cl)(Cl)Cl (stereo not given),inactive,–
C#CCC1=C(C)C(OC(=O)C2C(C=C(C)C)C2(C)C)CC1=O (stereo not given),–,19.9 µM (active)
CSC1=N[C@@](C)(c2ccccc2)C(=O)N1Nc1ccccc1,–,37.7 µM (active) and 26.1 µM (active)
CN(C)NC(=O)CCC(=O)O,inactive,–
C[Si](Cn1cncn1)(c1ccc(F)cc1)c1ccc(F)cc1,–,4.31 µM (active)
CON=C(C(=O)OC)c1ccccc1CON=C(C)c1cccc(C(F)(F)F)c1,inactive,–
C=C(C)[C@H]1Cc2c(ccc3c2O[C@@H]2COc4cc(OC)c(OC)cc4[C@@H]2C3=O)O1,–,30.3 µM (active)
CCOP(=S)(Oc1cnc(C(C)(C)C)nc1)OC(C)C (stereo not given),inactive,–

Structure (SMILES),outcome,AC50
C[N+]1(C)CCCCC1,inactive,–
CCc1cnc(C2=NC(C)(C(C)C)C(=O)N2)c(C(=O)O)c1 (stereo not given),inactive,–
Nc1c(Cl)cc([N+](=O)[O-])cc1Cl,–,26.9 µM (active)
CC(C)N(C(=O)SCC(Cl)=C(Cl)Cl)C(C)C,–,20 µM (active) and 7.81 µM (active)
CC(C)=CC1C(C(=O)OCN2C(=O)C3=C(CCCC3)C2=O)C1(C)C (stereo not given),–,26.1 µM (active)
CC(=NC#N)N(C)Cc1ccc(Cl)nc1,inactive,–
O=C(O)c1cc(Oc2ccc(C(F)(F)F)cc2Cl)ccc1[N+](=O)[O-],inactive,–
CC(C)[C@H](C(=O)O[C@H](C#N)c1cccc(Oc2ccccc2)c1)c1ccc(Cl)cc1,inactive,–
CCc1cccc(C)c1N(C(=O)CCl)C(C)COC (stereo not given),inactive,–
CC1=NNC(=O)N(/N=C/c2cccnc2)C1,inactive,–
CC(COc1ccc(Oc2ccccc2)cc1)Oc1ccccn1 (stereo not given),–,20 µM (active)
CN1COCN(Cc2cnc(Cl)s2)C1=N[N+](=O)[O-],inactive,–
CCOP(=O)(NC(C)C)Oc1ccc(SC)c(C)c1 (stereo not given),inactive,–
CCOP(=S)(OCC)SCCSCC,inactive,–
COc1cc(OC)nc(Sc2cccc(Cl)c2C(=O)O)n1,inactive,–
Cc1ccn2nc(S(=O)(=O)Nc3c(F)cccc3F)nc2n1,inactive,–
CCOP(=S)(OCC)Oc1ccc2c(C)c(Cl)c(=O)oc2c1,inactive,–
